Results filed as inconclusive are left out. Calls of active or inactive are those of the source. How the source made its calls, unless noted: active means hit-call score of the fitted dose curve at least 0.9, where 1 is the maximum; inactive means score below 0.9.
Key:
[1] = biological target: Oxysterols receptor LXR-alpha (Homo sapiens) (UniProt Q13133); test: ATG_LXRa_TRANS: Attagene TRANS-FACTORIAL HepG2 Assay for human Liver X Receptor alpha (LXRa) (AID 2282980; active means hit-call score of the fitted dose curve at least 0.9, where 1 is the maximum); conditions: HepG2 Attagene TRANS reporter, LXRa transactivation
In short: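 In this multiplexed TRANS system, compounds act on HepG2 cells carrying GAL4-UAS reporter units and a receptor-GAL4 fusion for 24 h. Induced reporter RNA is amplified, fluorescently labelled and sized by capillary electrophoresis, with DMSO as baseline.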

[2] = biological target: Oxysterols receptor LXR-beta (Homo sapiens) (UniProt P55055); test: ATG_LXRb_TRANS: Attagene TRANS-FACTORIAL HepG2 Assay for human Liver X Receptor beta (LXRb) (AID 2282981; active means hit-call score of the fitted dose curve at least 0.9, where 1 is the maximum); conditions: HepG2 Attagene TRANS GAL4-LXRb reporter, mRNA
In short: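 Gain-of-signal mRNA reporter endpoint, DMSO as negative control. Transiently transfected HepG2 cells carrying the NR-Gal4 chimera and GAL4-UAS reporter units were treated 24 h; transcripts quantified by RT-PCR and capillary electrophoresis fluorescence.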

[3] = biological target: Hepatocyte nuclear factor 4-alpha (Homo sapiens) (UniProt P41235); test: ATG_HNF4a_TRANS: Attagene TRANS-FACTORIAL HepG2 Assay for human Hepatocyte Nuclear Factor 4 alpha (HNF4a) (AID 2282982; active means hit-call score of the fitted dose curve at least 0.9, where 1 is the maximum); conditions: HepG2 HNF4a transactivation reporter, mRNA readout
In short: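 Gain-of-signal mRNA induction, relative to DMSO vehicle, was read after 24 h compound treatment of HepG2 cells bearing transfected GAL4-UAS reporters. Detection used RT-PCR, 6-FAM primer extension and capillary electrophoresis.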

[4] = ATG_M_32_TRANS: Attagene TRANS-FACTORIAL HepG2 Assay for M32 Transcription Factor (Internal Marker) (AID 2282984; active means hit-call score of the fitted dose curve at least 0.9, where 1 is the maximum;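 further: transcript level of a background control reporter unit measured by RT-PCR and capillary electrophoresis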); conditions: HepG2 Attagene TRANS M32 internal marker reporter
In short: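 Capillary electrophoresis of 6-FAM-labelled reporter fragments gives the signal; data fitted for gain over DMSO negative control. Source: HepG2 cells bearing transient multiple reporter transcription units, 24 h exposure.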

[5] = biological target: Transcriptional activator Myb (Homo sapiens) (UniProt P10242); test: ATG_Myb_CIS: Attagene CIS-FACTORIAL HepG2 Assay for human Myeloblastosis (Myb) Proto-Oncogene Transcription Factor (AID 2282986); conditions: HepG2 Attagene CIS-FACTORIAL Myb reporter transcription; actives raise or lower the signal
In short: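 Fluorescence signals from capillary electrophoresis of RT-PCR-amplified reporter cDNA give the read-out. Cells: HepG2 transfected with multiple cis-regulated reporter units. Exposure lasts 24 hours; DMSO defines baseline for gain or loss of signal.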

[6] = biological target: Nuclear respiratory factor 1 (Homo sapiens) (UniProt Q16656); test: ATG_NRF1_CIS: Attagene CIS-FACTORIAL HepG2 Assay for human Nuclear Respiratory Factor 1 (NRF1) Orphan Gene (AID 2282987); conditions: HepG2 NRF1 cis-element reporter, Attagene multiplex; actives raise or lower the signal
In short: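 Transcriptional reporter readout, one component of a 52-endpoint multiplexed HepG2 panel. Exposure 24 h; mRNA detected via RT-PCR and fluorescent capillary electrophoresis; fitting in both directions against DMSO.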

[7] = ATG_NFI_CIS: Attagene CIS-FACTORIAL HepG2 Assay for human Nuclear Factor I (NFI) (AID 2282989); conditions: HepG2 cis-regulatory reporter, NFI response element transcription; actives raise or lower the signal
In short: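 Cells: human liver HepG2, transiently transfected with promoter-regulated reporter transcription units. Exposure 24 h. Detection: fluorescent RT-PCR products separated by capillary electrophoresis, normalised to DMSO negative control.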

[8] = biological target: Myc proto-oncogene protein (Homo sapiens) (UniProt P01106); test: ATG_Myc_CIS: Attagene CIS-FACTORIAL HepG2 Assay for human Myelocytomatosis (Myc) Proto-Oncogene Transcription Factor (AID 2282990); conditions: HepG2, Attagene cis-reporter transcription factor activity; actives raise or lower the signal
In short: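 Read-out: fluorescent reporter mRNA fragments resolved by capillary electrophoresis after RT-PCR. Human HepG2 liver cells carried transfected cis-element reporter units and were dosed for 24 h. Gain or loss of signal fitted relative to DMSO baseline.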

[9] = ATG_NRF2_ARE_CIS: Attagene CIS-FACTORIAL HepG2 Assay for human Nuclear Factor Erythroid 2 Related Factor 2 (NFR2) response to Antioxidant Response Elements (ARE) (AID 2282992); conditions: HepG2 Attagene ARE/NRF2 reporter, transcription factor activity; actives raise or lower the signal;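 on AC50: reporter mRNA level measured by RT-PCR and capillary electrophoresis fluorescence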
In short: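 Cis-factorial assay: transfected HepG2 reporter library, 24 h dosing, mRNA readout via RT-PCR/CE; DMSO-referenced bidirectional analysis.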

[10] = ATG_Oct_MLP_CIS: Attagene CIS-FACTORIAL HepG2 Assay for human Octamer-Binding Transcription Factor (Oct) (AID 2282993); conditions: HepG2 Attagene cis-factorial Oct reporter, mRNA; actives raise or lower the signal
In short: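 HepG2, transient MRTU transfection, cis promoter elements; 24 h dosing; RT-PCR/CE fluorescence read-out of reporter mRNA; fit both directions vs DMSO.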

[11] = biological target: Cellular tumor antigen p53 (Homo sapiens) (UniProt P04637); test: ATG_p53_CIS: Attagene CIS-FACTORIAL HepG2 Assay for human p53 Transcription Factor (AID 2282994); conditions: HepG2 p53 cis-element reporter, Attagene mRNA; actives raise or lower the signal
In short: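 Using HepG2 hepatoma cells carrying cis-acting multiplexed reporters, mRNA induction is detected after a 24 h exposure. Gain- and loss-of-signal responses are fitted relative to DMSO-treated cells.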

[12] = biological target: Bile acid receptor (Homo sapiens) (UniProt Q96RI1); test: ATG_FXR_TRANS: Attagene TRANS-FACTORIAL HepG2 Assay for Farnesoid X Receptor (FXR) (AID 2282979; active means hit-call score of the fitted dose curve at least 0.9, where 1 is the maximum;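 further: hits raise reporter mRNA above DMSO so AC50 marks FXR activation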); conditions: HepG2 Attagene TRANS FXR-GAL4 reporter transcription
In short: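 After 24 h chemical treatment of transfected HepG2 cells, GAL4-UAS reporter transcripts driven by an exogenous FXR-GAL4 fusion were measured by RT-PCR and capillary electrophoresis. Increases over DMSO were fitted.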

[13] = biological target: Nuclear receptor subfamily 4 group A member 2 (Homo sapiens) (UniProt P43354); test: ATG_NURR1_TRANS: Attagene TRANS-FACTORIAL HepG2 Assay for human Nuclear Receptor Related Protein 1 (NURR1) (AID 2282985; active means hit-call score of the fitted dose curve at least 0.9, where 1 is the maximum); conditions: HepG2 Attagene TRANS reporter, mRNA readout
In short: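 HepG2 / transient MRTU transfection / 24 h compound exposure / RT-PCR + CE fluorescence of reporter mRNA / gain-of-signal vs DMSO.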

[14] = ATG_NF_kB_CIS: Attagene CIS-FACTORIAL HepG2 Assay for human Nuclear Factor Kappa B (NF-kB) (AID 2282991); conditions: HepG2 Attagene cis-factorial NF-kB reporter mRNA; actives raise or lower the signal
In short: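 HepG2, transient multi-reporter transfection, cis promoter elements (endogenous TFs). 24 h exposure. Total RNA → RT → PCR → 6-FAM label → HpaI → CE. Gain/loss vs DMSO.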

[15] = ATG_M_06_TRANS: Attagene TRANS-FACTORIAL HepG2 Assay for M06 Transcription Factor (Internal Marker) (AID 2282983; active means hit-call score of the fitted dose curve at least 0.9, where 1 is the maximum); conditions: HepG2 Attagene TRANS M06 internal marker reporter
In short: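 Internal-marker background readout from a multiplexed TRANS reporter system in HepG2; 24 h dosing; mRNA induction quantified by RT-PCR plus capillary electrophoresis fluorescence; DMSO as negative control and baseline.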

[16] = BSK_3C_TissueFactor: BioMAP Diversity Plus: 3C Assay for Tissue Factor Biomarker Activity (AID 2282997); conditions: BioMAP 3C HUVEC, tissue factor biomarker readout; actives raise or lower the signal
In short: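 Endothelial monolayers (human umbilical vein, primary) are dosed, incubated 24 h, and assayed for Tissue Factor by ELISA; DMSO serves as negative control for bidirectional fitting.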

[17] = BSK_3C_uPAR: BioMAP Diversity Plus: 3C Assay for Urokinase-type plasminogen activator receptor (uPAR) Biomarker Activity (AID 2282998); conditions: BioMAP 3C HUVEC, uPAR biomarker ELISA; actives raise or lower the signal
In short: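 A multiplexed primary-cell system built on human umbilical vein endothelium was used, with chemical present for 24 h before reading. Cell-surface uPAR was detected by ELISA; signal change in either direction counted against DMSO.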

[18] = BSK_3C_VCAM1: BioMAP Diversity Plus: 3C Assay for Vascular cell adhesion molecule 1 (VCAM1) Biomarker Activity (AID 2282999); conditions: BioMAP 3C HUVEC, VCAM1 ELISA, cytokine-stimulated; actives raise or lower the signal
In short: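 Human umbilical vein endothelial cells (3C system), biomarker read by ELISA 24 h after dosing; bidirectional fit against DMSO baseline. Cytotoxicity tracked by SRB total-protein staining in parallel cultures at biomarker time.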

[19] = BSK_4H_Eotaxin3: BioMAP Diversity Plus: 4H Assay for Eotaxin 3 Biomarker Activity (AID 2283000); conditions: primary human endothelial cells (HUVEC); actives raise or lower the signal;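 further: CCL26 protein level quantified by ELISA in parallel with SRB cytotoxicity check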
In short: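 ELISA quantitation of CCL26 (Eotaxin-3) protein from chemically dosed human vascular endothelial cells at 24 h; increases and decreases both scored relative to DMSO-treated baseline.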

Measured: AC50

Chain of Cellular tumor antigen p53 (Homo sapiens) (P04637 whole entry, looked up): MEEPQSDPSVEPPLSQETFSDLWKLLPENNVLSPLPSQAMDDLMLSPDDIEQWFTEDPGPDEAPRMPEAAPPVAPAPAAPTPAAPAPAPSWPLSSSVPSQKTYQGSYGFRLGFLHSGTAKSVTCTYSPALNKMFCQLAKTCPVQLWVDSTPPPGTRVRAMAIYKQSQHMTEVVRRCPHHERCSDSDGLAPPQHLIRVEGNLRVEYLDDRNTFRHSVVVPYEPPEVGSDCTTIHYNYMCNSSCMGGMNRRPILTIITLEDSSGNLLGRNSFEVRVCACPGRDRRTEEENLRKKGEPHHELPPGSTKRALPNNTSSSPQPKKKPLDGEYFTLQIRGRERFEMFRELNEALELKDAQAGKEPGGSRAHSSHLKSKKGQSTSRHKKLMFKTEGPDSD
Chain of Myc proto-oncogene protein (Homo sapiens) (P01106 whole entry, looked up, the tested form may be a part): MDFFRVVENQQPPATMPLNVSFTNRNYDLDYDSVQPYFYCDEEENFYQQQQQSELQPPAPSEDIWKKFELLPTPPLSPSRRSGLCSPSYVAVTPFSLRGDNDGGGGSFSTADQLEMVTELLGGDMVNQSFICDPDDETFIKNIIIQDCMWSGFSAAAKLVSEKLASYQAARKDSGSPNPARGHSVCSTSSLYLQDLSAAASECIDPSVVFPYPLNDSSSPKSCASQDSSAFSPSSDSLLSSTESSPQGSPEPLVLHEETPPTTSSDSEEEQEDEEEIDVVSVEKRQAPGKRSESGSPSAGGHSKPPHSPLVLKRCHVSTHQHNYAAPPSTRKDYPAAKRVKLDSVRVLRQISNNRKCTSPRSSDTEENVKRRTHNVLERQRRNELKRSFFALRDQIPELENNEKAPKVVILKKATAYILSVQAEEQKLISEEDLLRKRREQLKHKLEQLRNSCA
Chain of Oxysterols receptor LXR-alpha (Homo sapiens) (Q13133 whole entry, looked up, the tested form may be a part): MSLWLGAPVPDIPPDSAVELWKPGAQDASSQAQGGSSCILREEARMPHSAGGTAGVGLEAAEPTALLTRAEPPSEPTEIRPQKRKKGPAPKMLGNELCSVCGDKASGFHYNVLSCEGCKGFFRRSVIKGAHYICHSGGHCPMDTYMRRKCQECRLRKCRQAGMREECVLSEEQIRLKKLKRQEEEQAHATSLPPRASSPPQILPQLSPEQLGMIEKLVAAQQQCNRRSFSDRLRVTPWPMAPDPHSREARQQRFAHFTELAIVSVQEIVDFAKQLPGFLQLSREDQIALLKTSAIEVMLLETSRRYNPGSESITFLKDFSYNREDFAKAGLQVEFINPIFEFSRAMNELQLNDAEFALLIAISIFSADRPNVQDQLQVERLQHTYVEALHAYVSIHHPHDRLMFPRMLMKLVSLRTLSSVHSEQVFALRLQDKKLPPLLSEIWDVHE
Chain of Oxysterols receptor LXR-beta (Homo sapiens) (P55055 whole entry, looked up, the tested form may be a part): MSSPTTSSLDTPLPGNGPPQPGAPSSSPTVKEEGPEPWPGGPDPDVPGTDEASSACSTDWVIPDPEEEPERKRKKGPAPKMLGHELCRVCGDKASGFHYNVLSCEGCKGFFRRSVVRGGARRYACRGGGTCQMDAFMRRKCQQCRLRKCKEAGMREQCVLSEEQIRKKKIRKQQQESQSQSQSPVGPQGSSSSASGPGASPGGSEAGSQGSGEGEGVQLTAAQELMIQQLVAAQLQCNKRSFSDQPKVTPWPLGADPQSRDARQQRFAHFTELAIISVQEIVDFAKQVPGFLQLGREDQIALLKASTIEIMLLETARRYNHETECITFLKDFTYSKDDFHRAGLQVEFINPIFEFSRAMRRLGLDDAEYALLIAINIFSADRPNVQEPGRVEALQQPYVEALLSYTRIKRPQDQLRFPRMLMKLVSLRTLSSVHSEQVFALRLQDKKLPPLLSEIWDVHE
Chain of Hepatocyte nuclear factor 4-alpha (Homo sapiens) (P41235 whole entry, looked up, the tested form may be a part): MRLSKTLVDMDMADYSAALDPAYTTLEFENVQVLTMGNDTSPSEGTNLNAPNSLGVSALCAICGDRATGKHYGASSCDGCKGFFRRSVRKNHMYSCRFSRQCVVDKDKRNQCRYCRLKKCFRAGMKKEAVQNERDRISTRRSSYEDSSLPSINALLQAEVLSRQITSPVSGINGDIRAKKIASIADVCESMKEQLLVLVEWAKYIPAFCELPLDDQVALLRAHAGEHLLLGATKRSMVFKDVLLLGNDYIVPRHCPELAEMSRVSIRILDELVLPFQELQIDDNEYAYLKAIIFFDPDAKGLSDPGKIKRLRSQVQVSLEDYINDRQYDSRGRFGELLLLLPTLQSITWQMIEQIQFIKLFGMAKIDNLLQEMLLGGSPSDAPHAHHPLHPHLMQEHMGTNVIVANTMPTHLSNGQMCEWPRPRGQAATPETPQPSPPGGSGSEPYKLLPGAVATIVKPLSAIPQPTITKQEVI
Chain of Nuclear receptor subfamily 4 group A member 2 (Homo sapiens) (P43354 whole entry, looked up): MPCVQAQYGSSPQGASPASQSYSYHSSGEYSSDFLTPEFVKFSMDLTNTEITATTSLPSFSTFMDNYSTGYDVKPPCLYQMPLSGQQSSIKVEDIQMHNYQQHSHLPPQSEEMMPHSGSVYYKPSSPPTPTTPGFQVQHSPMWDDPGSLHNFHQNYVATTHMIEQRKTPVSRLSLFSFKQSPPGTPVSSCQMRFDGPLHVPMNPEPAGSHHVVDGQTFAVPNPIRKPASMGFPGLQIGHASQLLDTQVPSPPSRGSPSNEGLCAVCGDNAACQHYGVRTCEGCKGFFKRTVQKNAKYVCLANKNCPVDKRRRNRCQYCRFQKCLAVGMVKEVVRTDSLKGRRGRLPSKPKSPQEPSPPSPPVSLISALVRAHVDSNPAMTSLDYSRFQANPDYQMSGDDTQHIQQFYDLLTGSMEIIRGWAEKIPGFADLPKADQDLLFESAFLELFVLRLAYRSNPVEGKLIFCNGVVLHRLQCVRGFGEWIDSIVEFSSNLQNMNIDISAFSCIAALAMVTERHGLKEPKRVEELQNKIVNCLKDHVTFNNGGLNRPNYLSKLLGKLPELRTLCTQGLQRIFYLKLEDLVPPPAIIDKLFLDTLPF
Chain of Nuclear respiratory factor 1 (Homo sapiens) (Q16656 whole entry, looked up): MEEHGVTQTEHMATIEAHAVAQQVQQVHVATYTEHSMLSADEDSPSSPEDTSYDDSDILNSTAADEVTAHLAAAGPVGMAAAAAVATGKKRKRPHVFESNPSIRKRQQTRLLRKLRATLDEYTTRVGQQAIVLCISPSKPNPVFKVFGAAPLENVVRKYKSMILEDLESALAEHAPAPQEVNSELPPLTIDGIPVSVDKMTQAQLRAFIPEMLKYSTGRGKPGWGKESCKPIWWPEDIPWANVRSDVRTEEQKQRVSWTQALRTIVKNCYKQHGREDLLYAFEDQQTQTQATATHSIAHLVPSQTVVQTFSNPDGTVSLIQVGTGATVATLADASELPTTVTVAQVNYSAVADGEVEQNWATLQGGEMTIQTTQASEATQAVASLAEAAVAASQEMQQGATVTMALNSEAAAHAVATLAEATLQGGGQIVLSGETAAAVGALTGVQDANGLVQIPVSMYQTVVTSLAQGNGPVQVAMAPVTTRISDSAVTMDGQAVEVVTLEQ
Chain of Transcriptional activator Myb (Homo sapiens) (P10242 whole entry, looked up): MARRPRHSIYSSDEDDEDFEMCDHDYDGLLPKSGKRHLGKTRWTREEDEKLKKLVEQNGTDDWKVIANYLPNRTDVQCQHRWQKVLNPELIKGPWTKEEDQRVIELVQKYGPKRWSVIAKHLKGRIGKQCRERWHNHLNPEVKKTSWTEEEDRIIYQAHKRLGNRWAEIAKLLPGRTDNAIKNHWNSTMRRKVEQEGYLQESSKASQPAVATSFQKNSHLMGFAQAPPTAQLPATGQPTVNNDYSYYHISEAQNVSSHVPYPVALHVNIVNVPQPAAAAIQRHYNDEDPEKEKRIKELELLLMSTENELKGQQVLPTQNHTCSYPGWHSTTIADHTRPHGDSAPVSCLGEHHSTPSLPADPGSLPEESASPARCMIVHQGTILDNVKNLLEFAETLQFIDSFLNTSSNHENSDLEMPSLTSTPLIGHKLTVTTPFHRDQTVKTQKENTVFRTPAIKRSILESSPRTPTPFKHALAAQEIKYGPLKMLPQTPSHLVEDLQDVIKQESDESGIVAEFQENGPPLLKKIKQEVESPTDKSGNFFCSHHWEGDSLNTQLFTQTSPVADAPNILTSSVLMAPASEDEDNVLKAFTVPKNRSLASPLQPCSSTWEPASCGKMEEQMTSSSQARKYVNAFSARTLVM
Chain of Bile acid receptor (Homo sapiens) (Q96RI1 whole entry, looked up, the tested form may be a part): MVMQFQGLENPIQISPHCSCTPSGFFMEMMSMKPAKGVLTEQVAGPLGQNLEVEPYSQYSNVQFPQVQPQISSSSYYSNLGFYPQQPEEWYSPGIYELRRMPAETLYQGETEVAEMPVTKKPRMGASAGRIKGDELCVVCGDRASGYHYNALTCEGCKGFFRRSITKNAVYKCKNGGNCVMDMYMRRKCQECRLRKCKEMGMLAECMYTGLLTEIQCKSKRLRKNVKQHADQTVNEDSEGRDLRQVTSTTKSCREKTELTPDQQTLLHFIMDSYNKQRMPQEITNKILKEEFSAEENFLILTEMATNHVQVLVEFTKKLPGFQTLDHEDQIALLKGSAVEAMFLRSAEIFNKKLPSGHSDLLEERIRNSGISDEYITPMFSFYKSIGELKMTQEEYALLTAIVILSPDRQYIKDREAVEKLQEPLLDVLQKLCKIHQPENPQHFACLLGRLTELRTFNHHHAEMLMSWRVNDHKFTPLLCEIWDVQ

C[C@H]1C[C@H]2[C@@H]3CCC4=CC(=O)C=C[C@]4(C)[C@@]3(F)[C@@H](O)C[C@]2(C)[C@@]1(O)C(=O)COP(=O)(O)O
inactive: [1] | [2] | [3] | [4] | [5] | [6] | [7] | [8] | [10] | [11]
active: [9] 15.6 µM

O=c1[nH]nnc2ccccc12
inactive: [12] | [3] | [13] | [6] | [7] | [8] | [14] | [9] | [11]

CC(=O)c1c(C)cc(C(C)(C)C)cc1C
not listed: [4] | [12] | [14] | [16] | [17] | [18] | [19]
inactive: all other assays above

Cc1ncc([N+](=O)[O-])n1C
inactive: [12] | [2] | [13] | [5] | [6] | [7] | [8] | [9] | [10] | [11]

O=C1c2ccccc2C(=O)N1SC1CCCCC1
active: [9] 65.4 µM | [11] 167 µM
not listed: [1] | [7] | [15] | [16] | [17] | [18] | [19]
inactive: all other assays above

CC1=CC(=O)NS(=O)(=O)O1
inactive: [1] | [2] | [3] | [15] | [4] | [5] | [6] | [7] | [8] | [9]

CC(C)=CCO
not listed: [12] | [13] | [14] | [15] | [16] | [17] | [18] | [19]
inactive: all other assays above

CCCCCCCCCOC(C)=O
inactive: [12] | [4] | [13] | [6] | [7] | [8] | [14] | [9] | [10] | [11]

CC[Si](OC(C)=O)(OC(C)=O)OC(C)=O
not listed: [2] | [4] | [10] | [12] | [13]
inactive: all other assays above

CCCCCCOC(=O)CC
not listed: [3] | [6] | [12] | [15] | [16] | [17] | [18] | [19]
inactive: all other assays above

CC(C)=CCC[C@](C)(O)[C@@H]1CC=C(C)CC1
inactive: [1] | [13] | [5] | [6] | [7] | [8] | [14] | [9] | [10] | [11]

CCC/C=C/C=O
active: [9] 30.5 µM
inactive: [1] | [13] | [5] | [6] | [7] | [8] | [10]

CC(=O)/C=C/C1=C(C)CCCC1(C)C
active: [9] 27.7 µM
inactive: [1] | [15] | [13] | [5] | [8] | [10] | [16] | [17] | [18] | [19]

C=C(C)C(=O)Nc1ccc(Cl)c(Cl)c1
inactive: [1] | [2] | [15] | [5] | [6] | [7] | [8] | [14] | [11]
active: [13] 69.8 µM | [9] 13.6 µM | [10] 26.5 µM

N#Cc1nc(Cl)c(Cl)c(Cl)c1Cl
active: [3] 5.77 µM | [5] 2.71 µM | [6] 5.93 µM | [7] 6.05 µM | [14] 4.63 µM | [9] 0.885 µM
inactive: [1] | [15] | [4] | [13] | [8]

CCCCCCCCCCCCN
active: [14] 15 µM | [9] 17.8 µM
not listed: [2] | [12] | [16] | [17] | [18] | [19]
inactive: all other assays above

CC(C)OP(=O)(CP(=O)(OC(C)C)OC(C)C)OC(C)C
not listed: [3] | [12] | [14] | [16] | [17] | [18] | [19]
inactive: all other assays above

COc1nc(C)nc(N)n1
not listed: [2] | [11] | [12] | [16] | [17] | [18] | [19]
inactive: all other assays above

NC(=O)NC1NC(=O)NC1=O (configuration not stated)
not listed: [3] | [12] | [13] | [16] | [17] | [18] | [19]
inactive: all other assays above

OCCOCCOCCOCCO
not listed: [2] | [7] | [12] | [16] | [17] | [18] | [19]
inactive: all other assays above

CC1CC(OC(=O)c2ccccc2O)CC(C)(C)C1 (configuration not stated)
inactive: [2] | [4] | [5] | [6] | [8] | [9] | [10] | [11]
active: [1] 31.1 µM
